Growth data for eight molecules are collected here from PubChem BioAssay (NCI).

Holding throughout (test): NCI-60 one-dose screen, 48 h (100 = growth as untreated, 0 = no growth, -100 = all killed)
Details in all cases: 10 µM unless noted

The test system of experiment [1] is DU-145 prostate.
Experiment [2] relates to K-562 leukemia.
The test system of experiment [3] is MALME-3M melanoma.
For experiment [4], the system named is MDA-MB-231 breast.
Experiment [5] relates to RXF 393 renal.
In experiment [6] the test system is SF-268 CNS.
Experiment [7] relates to SF-539 CNS.
Experiment [8] relates to UACC-257 melanoma.
In experiment [9] the test system is M14 melanoma.
In experiment [10] the test system is HCT-15 colon.
In experiment [11] the test system is HT29 colon.
Experiment [12] has as its system SNB-75 CNS.
Experiment [13] has as its system SNB-19 CNS.
Experiment [14] has as its system U251 CNS.
For experiment [15], the system named is PC-3 prostate.
The subject of experiment [16] is SK-MEL-5 melanoma.
In experiment [17] the test system is UACC-62 melanoma.
Experiment [18] concerns LOX IMVI melanoma.
The test system of experiment [19] is SK-MEL-28 melanoma.

Each structure is given as a SMILES string. Compounds without any hit were thinned out: in the full panel of roughly 83,000, 20% have a hit.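 Step 1: grow cells in 96-well plates. Step 2: add test compound at a single concentration. Step 3: incubate 48 h. Step 4: record percent growth.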 Values without a mark were called inactive. Calls of active or inactive are those of the source. Rule for the calls: active = growth percent below 10; inactive = the rest.

For the molecule `COC1CC(N)C2OC(c3ccccc3)OCC2O1` (configuration not stated), the growth was 115% in experiment [1]; 93.9% in experiment [2]; 106% in [3]; 98.3% in experiment [4]; 115% in experiment [5]; 108% in experiment [6]. The growth in experiment [7] was 101%; in [8], 95.4%; in [9], 107%; in experiment [10] it was 97.1%; in [11], 103%; in [12], 71.4%. Moreover, the growth in experiment [13] is 103%; in experiment [14] it was 99.8%; in experiment [15], 105%; in [16], 105%; in experiment [17], 101%; in experiment [18], 98.8%. In addition, the growth in [19] is 105%.

With `Brc1cccc(-n2ncc3c(Nc4ccc(-c5nnc(-c6ccccc6)o5)cc4)ncnc32)c1`, the growth in experiment [1] was 111%; in [2], 110%; in experiment [3], 110%; in experiment [4] it was 93.5%; in [5], 92.9%; in [6], 98.6%. For the same molecule, the growth in experiment [7] is 95.9%; in experiment [8], 108%; in experiment [9] it was 108%; in [10], 101%; in [11], 106%; in experiment [12], 92.3%. For the same molecule, the growth in experiment [13] is 102%; in experiment [14], 103%; in experiment [15], 95.1%; in experiment [16], 98.7%; in [17], 93.3%; in [18], 93.3%. Further, in [19], the growth is 112%.

As to `CC(=O)O[C@H]1[C@H](CC#CC#CC[C@@H]2C[C@]3(C)[C@H]4CC=C5[C@H]6[C@@H](C)[C@H](C)CC[C@]6(C(=O)NCCN(CCN)CCN)CC[C@@]5(C)[C@]4(C)CC[C@H]3C(C)(C)[C@H]2OC(C)=O)C[C@]2(C)[C@H]3CC=C4[C@H]5[C@@H](C)[C@H](C)CC[C@]5(C(=O)NCCN(CCN)CCN)CC[C@@]4(C)[C@]3(C)CC[C@H]2C1(C)C`, the growth was 86% in experiment [1]; 18.3% in experiment [2]; 67.8% in experiment [3]; 59.6% in experiment [4]; 57.9% in experiment [5]; 87.1% in experiment [6]. The growth in experiment [7] is 84.2%; in [8] it was 96%; in experiment [9] it was 63.1%; in experiment [10] it was 26.8%; in [11], 58.1%; in [12] it was 68.1%. The growth in experiment [13] is 31.9%; in experiment [14] it was 36.2%; in [15] it was 51.7%; in experiment [16], 92.2%; in experiment [17], 40.9%; in [18] it was 50.9%. The growth in [19] was 85%.

In the case of `CCCC(CCC)NCC(O)c1cc(-c2ccc(C(F)(F)F)cc2)nc(C(F)(F)F)c1` (configuration not stated), the growth is -26.2% (active) in experiment [1]; -51.1% (active) in experiment [2]; -63.7% (active) in experiment [3]; -66.9% (active) in experiment [4]; -97% (active) in [5]; -40.5% (active) in experiment [6]. In addition, the growth was -72.2% (active) in experiment [7]; -76.9% (active) in experiment [8]; -74.8% (active) in [9]; -62.4% (active) in experiment [10]; -74% (active) in [11]; -3.88% (active) in [12]. In addition, the growth was 8.92% (active) in experiment [13]; -96.6% (active) in experiment [14]; -47.3% (active) in experiment [15]; -94% (active) in experiment [16]; -68.1% (active) in experiment [17]; -64.2% (active) in experiment [18]. In addition, in experiment [19], the growth was -41.9% (active).

Consider `C=CCn1c(SCC(=O)Nc2ccc(/C(C)=N\O)cc2)nnc1-c1cc(-c2ccc(Cl)cc2)nc2ccccc12`, for which the growth in experiment [1] was 48.5%; in experiment [2], 13.4%; in experiment [3], 71.7%; in experiment [4], 35%; in [5], 47%; in experiment [6], 38.2%. Further, the growth in experiment [7] was 15.8%; in [8], 47.9%; in experiment [9] it was 20.4%; in experiment [10], 25.1%; in experiment [11], 24.7%; in experiment [12] it was 40.9%. The growth was 49.4% in experiment [13]; 25.8% in experiment [14]; 22.9% in experiment [15]; 33.9% in experiment [16]; 25.5% in [17]; -66.6% (active) in experiment [18]. In experiment [19], the growth is 45.3%.

Consider `CSC1=NC(=Nc2c(C)cccc2C)C2(CCC(C(C)(C)C)CC2)N1c1ccc(Cl)cc1` (configuration not stated), for which the growth was 40.3% in experiment [1]; 17.7% in experiment [2]; 38.5% in experiment [3]; 61.8% in experiment [4]; 38% in experiment [5]; 42.8% in experiment [6]. Moreover, the growth in [7] is 46.5%; in [8] it was 54.1%; in experiment [9], 49.5%; in [10], 31.9%; in experiment [11] it was 25.5%; in experiment [12] it was 74.8%. In addition, the growth in [13] is 75.3%; in [14], 30.6%; in experiment [15], 47.9%; in [16] it was 47.6%; in [17], 73.8%; in experiment [18], 20.8%. In experiment [19], the growth was 79.5%.

For the molecule `O=C(NC1CC1)c1ccc(-c2nc3ccc4[nH]ncc4c3c3c2CCCC3)cc1`, the growth in experiment [1] was 38.2%; in experiment [2], 24.4%; in experiment [3], 53.8%; in experiment [4] it was 45.7%; in experiment [5], -9.49% (active); in experiment [6] it was 35.1%. For the same molecule, the growth in [7] is 31.3%; in [8], 60.2%; in experiment [9], 44.7%; in experiment [10], 29%; in experiment [11], 35.2%; in [12], -5.58% (active). The growth in experiment [13] was 65.3%; in [14], 34.5%; in experiment [15], 43.1%; in experiment [16], 55.2%; in experiment [17] it was 28.8%; in experiment [18] it was 38.7%. Moreover, in experiment [19], the growth is 47.4%.

`OC(c1cc(-c2ccc(C(F)(F)F)cc2)nc(-c2ccc(C(F)(F)F)cc2)c1)C1CCCCN1` (configuration not stated): the growth in [1] was -94.9% (active); in [2] it was -73.6% (active); in experiment [3], -64.7% (active); in experiment [4], -71% (active); in experiment [5] it was -86% (active); in experiment [6] it was -83.9% (active). Moreover, the growth in experiment [7] was -77.3% (active); in [8], -76% (active); in experiment [9] it was -80.1% (active); in experiment [10], -71% (active); in experiment [11] it was -81.7% (active); in experiment [12] it was -82.9% (active). Besides, the growth in experiment [13] is -66.2% (active); in experiment [14], -85% (active); in [15], -86.1% (active); in experiment [16], -78.2% (active); in [17], -84.3% (active); in [18] it was -65.8% (active). For the same molecule, in [19], the growth was -88.5% (active).
